The campaign covered roughly 350,000 compounds. About 31,000 (8.9%) were called active. Roughly 15% stayed inconclusive and do not appear here. This excerpt belongs to a sample that is enriched for actives. A number with no mark means an inactive call. Calls come from the whole dose curve; as a rule, active = well fitted inhibition curve with a large enough effect; inconclusive = small, poorly fitted or top-dose-only effect; inactive = no such curve, though single readings can be large or run the other way.
target: Histone-lysine N-methyltransferase EHMT2 (Homo sapiens) (UniProt Q96KQ7); assay: qHTS Assay for Inhibitors of Histone Lysine Methyltransferase G9a; conditions: G9a H3K9 monomethylation, AlphaScreen, 2 h; series mostly up to 59 µM; activity, negative = inhibition: at the top concentration; note: nearly all actives have a fitted effect of over 75% in size
Summary of the method: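 AlphaScreen read-out: biotin-H3K9 peptide (500 nM) methylation by 20 nM enzyme with 20 uM SAM, 2 h at room temperature after 15 min compound preincubation; anti-monomethyl H3K9 antibody plus donor/acceptor beads, 10 min dark.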
% is set by controls: 0 for no effect and ±100 for the full control effect; potency is the fitted concentration of half-maximal effect.

Histone-lysine N-methyltransferase EHMT2 (Homo sapiens), sequence (Q96KQ7 913-1193 limits assumed): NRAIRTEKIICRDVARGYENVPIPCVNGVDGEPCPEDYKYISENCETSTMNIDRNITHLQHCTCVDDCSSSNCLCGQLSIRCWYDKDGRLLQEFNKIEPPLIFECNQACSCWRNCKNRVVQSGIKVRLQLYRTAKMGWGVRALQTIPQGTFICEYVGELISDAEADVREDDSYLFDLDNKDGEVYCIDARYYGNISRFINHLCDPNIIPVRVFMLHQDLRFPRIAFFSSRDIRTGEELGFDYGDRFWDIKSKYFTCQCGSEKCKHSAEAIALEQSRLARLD

SMILES	activity, negative = inhibition	Potency
CCCCCCC(=O)N(O)C1CC(=O)N(c2ccccc2)C1=O (stereo not given)	–	0.794 µM (active)
COc1cc(OC)nc(N/N=C(\c2ccccc2)c2ccncc2)n1	–	12.6 µM (active)
Cc1ccc(/C=N/NC(=O)c2sccc2OCc2ccc(F)cc2)cc1	-13.6%	–
O=C(c1c(F)cccc1Cl)N1CCN(S(=O)(=O)c2ccc3c(c2)OCCCO3)CC1	30.5% [at 102 µM]	–
CCOC(=O)c1cnc2ccc(F)cc2c1Nc1ccc2c(c1)OCCO2	-40.5%	–
CC1CC2C3CCC4=CC(=O)C=C[C@]4(C)[C@@]3(F)[C@@H](O)C[C@]2(C)[C@@]1(O)C(=O)CO (stereo not given in full)	23.6%	–
Cc1ccc(COC(=O)CN2C(=O)NC3(CCCC3)C2=O)cc1	-12.1% [at 12.7 µM]	–
CCNC(=O)N1CCCC(C(=O)c2ccc(-c3ccccc3)cc2)C1 (stereo not given)	51.8% [at 102 µM]	–
Cc1ccc2[nH]cc(CCNC(=O)C3CCCCC3)c2c1	7.65%	–
Cc1ccc(-c2csc(NC(=O)c3cnccn3)n2)cc1C	-3.35%	–
CCn1nnnc1SCC(=O)Nc1ccc(N(C)C)cc1	–	28.2 µM (active)
COc1cc(OC)c(OC)cc1/C=C/c1nc2cc3ccccc3cc2c(=O)n1-c1ccc(F)c(Cl)c1	-13.5%	–
Cc1cccc(C)c1NC(=O)CNC(=O)C1CCCC1	26.8% [at 12.7 µM]	–
CC(C)c1ccc(S(=O)(=O)N2CCN(C(=O)CN3C(=O)NC(C)(c4ccccc4)C3=O)CC2)cc1 (stereo not given)	0.311% [at 102 µM]	–
COc1ccc(C(=O)Nc2ccc(CN3CCOCC3)cc2)cc1	39.7% [at 12.7 µM]	–
COc1cccc(NC(C)=[N+](C)CCNS(=O)(=O)c2ccc(Cl)cc2)c1	–	15.8 µM (active)
COC(=O)c1cccc(Cn2nnc3sc4c(c3c2=O)CCC(C(C)(C)C)C4)c1 (stereo not given)	-31.9%	–
Cc1cccc(C(=O)NCC(=O)OCC(=O)N2CC3(C)CC2CC(C)(C)C3)c1 (stereo not given)	–	6.31 µM (active)
CCOc1ccc(/C=C/C(=O)N(CC)CC(=O)NCc2cccs2)cc1OC	7.69% [at 2.33 µM]	–
CCc1ccccc1NC(=O)CN(C)C(=O)c1cc(C2CC2)nn1-c1ccccc1	14.2% [at 12.7 µM]	–
O=[N+]([O-])c1ccccc1OCCCCN1CCCCC1	-12.4% [at 102 µM]	–
COCCCNCC(=O)Nc1sc(C)c(C)c1C(=O)OC	–	1 µM (active)
O=C(C1=C(O)C(=O)N(CCOCCO)C1c1ccccn1)c1cccs1 (stereo not given)	–	28.2 µM (active)
COc1ccc(S(=O)(=O)N2CCCCC2)cc1NC(=O)COc1ccccc1	-9.48% [at 2.33 µM]	–

SMILES	activity, negative = inhibition	Potency
CCOc1ccc(NC(=O)c2ccc(NC(=O)COC(=O)c3ccc(NC(=O)CC#N)cc3)cc2)cc1	12.7% [at 2.33 µM]	–
CCOc1ccccc1NC(=O)Cn1c(=O)n(Cc2ccco2)c(=O)c2sc3ccccc3c21	-6.87%	–
C(=C\c1ccccc1)/CSc1nnc(-c2cccnc2)n1Cc1ccco1	–	50.1 µM (active)
Cc1ccc(S(=O)(=O)N(CC(=O)Nc2ccc(Cl)cc2Cl)c2ccccc2C)cc1	23.4%	–
COc1cccc(-n2c(N)cc(=O)nc2SCC(=O)Nc2cc(C)on2)c1	40% [at 102 µM]	–
C=CCN(CC=C)CCOc1ccccc1[N+](=O)[O-]	–	17.8 µM (active)
COc1ccccc1-c1cc(C(=O)N2CCCCC2)no1	9.56% [at 102 µM]	–
COc1ccc(S(=O)(=O)n2nc(C)c(S(=O)(=O)N3CCCCCC3)c2C)cc1	-1.88%	–
CCOC(=O)c1c(NC(=S)NC(=O)/C=C/c2cccs2)sc(C)c1C	7.95% [at 102 µM]	–
COc1ccc(/C=C2/C(=O)N(c3ccccc3)N=C2C)c(OC)c1	–	20 µM (active)
N#Cc1nc(/C=C/c2ccc(F)cc2)oc1NC1CCCCC1	2.98%	–
C=CCNC(=S)N/N=C/c1ccc(C)s1	72.7% [at 12.7 µM]	–
CCOc1cc(/C=C2/C(=N)N3OC(C)=CC3=NC2=O)ccc1OC	-30.7% [at 102 µM]	–
O=C(CN1CCN(C/C=C/c2ccccc2)CC1)Nc1ccc(F)cc1F	-7.31% [at 102 µM]	–
Cc1csc(NC(=O)c2ccc(-c3ccc(Cl)cc3Cl)o2)n1	2.91%	–
Brc1ccc(CN2CC[C@H]3C=CCc4cccc(c43)C2)cc1	12.2% [at 2.33 µM]	–
CCOc1ccc(NC(=O)CN(C)C(=O)c2c(C)noc2C)cc1OCC	2.91% [at 102 µM]	–
CCc1ccc(NC(=O)N2CCN(C(=O)c3nsc4ccccc34)CC2)cc1	8.41%	–
CCC(=O)N1CCc2cc(Br)cc(S(=O)(=O)CCC(=O)NCCc3ccc(OC)c(OC)c3)c21	8.33%	–
COc1ccc(S(=O)(=O)c2c(Nc3cccc(Cl)c3)sc(C(=O)c3ccccc3)c2N)cc1	1.28%	–
COc1ccc(F)cc1C(=O)COC(=O)c1n[nH]c(=O)c2ccccc12	0.826%	–
C=CCOc1ccc(/C=C/C(=O)OCC(=O)NCC2CCCO2)cc1 (stereo not given)	6.35% [at 12.7 µM]	–
O=C(C1CC1)N1CCc2cc(Br)cc(S(=O)(=O)N3CCN(c4ccccc4F)CC3)c21	-8.58%	–
Cc1ccc(NC(=O)c2c(NC(=O)CCC(=O)O)sc3c2CCCCC3)cc1	–	28.2 µM (active)

SMILES	activity, negative = inhibition	Potency
CCOc1ccc(CN2CCN(Cc3c[nH]c4ccccc34)CC2)cc1	25.4% [at 2.33 µM]	–
Cc1ccc(Cn2ccc(NC(=O)c3cc(C(C)C)on3)n2)cc1	-37.2% [at 102 µM]	–
CCN(CCCNC(=O)c1ccc(Sc2ccc(C)cc2)c(NC(C)=O)c1)c1cccc(C)c1	–	12.6 µM (active)
N[C@@H](Cc1ccccc1)C(=O)N1CCOCC1	11.6% [at 2.33 µM]	–
C=Cc1ccc(Cn2c(C(=O)OC)cc3sc(C)cc32)cc1	62.5%	–
CCOc1cccc2sc(N3CCN(C(=O)C4CC4)CC3)nc12	-15.9%	–
CC1(c2ccc(Cl)cc2Cl)NC(=O)N(CC(=O)Nc2cccnc2Cl)C1=O (stereo not given)	-2.03% [at 102 µM]	–
O=C(CSc1ccc(-c2ccco2)nn1)NCc1ccc2c(c1)OCO2	–	31.6 µM (active)
COc1cccc(NC(=O)c2ccc3nc(CCc4ccccc4)oc3c2)c1	-23.2%	–
O=C(Nc1ccc(C(F)(F)F)cc1)c1cccc(-n2cnnn2)c1	-33%	–
COc1ccc(C(=O)Nc2cccc(C(=O)OCc3cc(=O)n4c5c(sc4n3)CCCC5)c2)cc1	9.1%	–
O=C(CC1C(=O)NCCN1Cc1ccc(-c2ccccc2)cc1)NCC1CCOCC1 (stereo not given)	-23.9% [at 102 µM]	–
CCOc1ccc(NC(=O)CN(C)C(=O)CCSc2ccc(F)cc2)cc1OCC	21% [at 12.7 µM]	–
COc1cccc(OC)c1C(=O)NC(=S)NCc1ccco1	-48.7% [at 102 µM]	–
Cc1cccc(NC(=O)CN2CCCN(S(=O)(=O)c3ccc(Br)s3)CC2)c1	–	39.8 µM (active)
CCC(=O)N1CCc2cc(S(=O)(=O)NC(Cc3ccccc3)C(=O)NCc3ccc(C)cc3)ccc21 (stereo not given)	1.8%	–
COC(=O)c1ccc(-c2c(-c3ccccc3)ncc3cc(OC)c(OC)cc23)cc1	-32.8% [at 0.501 µM]	–
Cc1cc(OC(=O)c2ccccc2)c([N+](=O)[O-])c(=O)[nH]1	-32.9% [at 102 µM]	–
O=C(c1ccc(Oc2ccc(Cl)cc2)c([N+](=O)[O-])c1)N1CCCC1	-2.93% [at 102 µM]	–
O=C(COC(=O)/C=C/c1ccc(OC(F)F)cc1)NC1CCCCC1	-25.5% [at 102 µM]	–
CC1(C)CC(=O)C=C(c2cccc3c2Oc2ccccc2S3)C1	-4.23% [at 0.501 µM]	–
COc1ccc(OC)c(NC(=O)CN2CCCN(Cc3cc(C)ccc3C)S2(=O)=O)c1	0.769%	–
CN(C(=O)COC(=O)c1cc(-c2ccco2)nc2ccccc12)C1CCS(=O)(=O)C1 (stereo not given)	–	2.51 µM (active)
COc1ccc(OCC(=O)N2CCN(C(=O)c3cccs3)CC2)cc1	11.1%	–

SMILES	activity, negative = inhibition	Potency
Nc1ccc2nc3c(=O)[nH]c(=S)[nH]c3nc2c1	–	10 µM (active)
O=C(/C=C/c1ccc(Cl)cc1Cl)c1cccnc1	–	8.91 µM (active)
NC(=O)N/N=C\c1cccs1	6.75% [at 102 µM]	–
COc1ccc(OCC(=O)NCCc2ccc(S(N)(=O)=O)cc2)cc1	-7.3%	–
CC(C)C(C)NC(=O)COc1nc2ccccc2nc1N(C)C1CCCCC1 (stereo not given)	-5.83% [at 102 µM]	–
CCN(CC(=O)Nc1ccc(NC(C)=O)cc1)C(=O)C1CC(=O)N(Cc2ccc(C)cc2)C1 (stereo not given)	-0.244% [at 0.501 µM]	–
CCOc1ccc(Nc2oc(/C=C/c3ccc(F)cc3)nc2C#N)cc1	-0.0635%	–
Cc1cccc(N2CCN(C(=O)CCSCc3ccccc3F)CC2)c1C	4.33%	–
COc1cccc(C(=O)N2CCC(n3nccc3NC(=O)C3CCOC3)CC2)c1 (stereo not given)	-5.15% [at 0.501 µM]	–
CCn1c(=O)c(=O)n(CC)c2cc(N3CCCCC3)c(NC(=O)c3ccc(Cl)cc3)cc21	1.91% [at 12.7 µM]	–
Cc1cccc(CSc2nnc(NC(=O)CSc3nnc(C)s3)s2)c1	15.2% [at 102 µM]	–
O=C(Nc1ccccc1)Nc1ccccc1C(=O)NCc1ccco1	0.665% [at 12.7 µM]	–
CCOc1ccc(NS(=O)(=O)c2ccc(C(=O)NCC(c3ccccc3OC)N3CCCC3)cc2)cc1 (stereo not given)	–	1.26 µM (active)
Cc1cc(C)n2nc(C(=O)OC(C)C(=O)c3cc(C)c(C)cc3C)nc2n1 (stereo not given)	20.5% [at 0.501 µM]	–
CC(C)CN(C(=O)Cn1c(=O)cnc2ccccc21)C1CCS(=O)(=O)C1 (stereo not given)	2.69% [at 102 µM]	–
Fc1ccc(CSc2nc(NCc3ccccc3)c3ccccc3n2)cc1	1.81%	–
CC1(NC(=O)CCS(=O)(=O)c2ccc(Cl)cc2)CCS(=O)(=O)C1 (stereo not given)	-5.47% [at 12.7 µM]	–
O=C(OCC(=O)N1CCCC1)c1ccc(Cl)nc1	4.27%	–
COc1ccc(CCn2c(=N)c(C(=O)NCC3CCCO3)cc3c(=O)n4cccc(C)c4nc32)cc1OC (stereo not given)	-20.3% [at 102 µM]	–
CC(Oc1cc2oc(=O)c3c(c2cc1Cl)CCCC3)C(=O)NCc1ccncc1 (stereo not given)	5.02% [at 102 µM]	–
COc1ccc(-c2nc(SCC(=O)N3CCCCC3C)n[nH]2)cc1 (stereo not given)	2.49%	–
O=C(O)CCn1c(Cc2ccccc2)nc2ccccc21	13.2% [at 102 µM]	–
Cn1cc(CCC(=O)NCc2ccc3c(c2)OCO3)c2ccccc21	–	25.1 µM (active)
